# Active and inactive are the calls of the source. Rule for the calls: active = hit-call score of the fitted dose curve at least 0.9, where 1 is the maximum; inactive = score below 0.9.
# Columns and labels:
# Conditions in all cases: mRNA level, 48 h; actives raise or lower the signal
# [1] = read-out: Cyclin Dependent Kinase Inhibitor 1A (CDKN1A), CDKN1A (gene 1026); test: LTEA_HepaRG_CDKN1A: Life Technologies and Expression Analysis (LTEA) Assay for Cyclin Dependent Kinase Inhibitor 1A (CDKN1A) using HepaRG (AID 2283450)
# Summary of the method: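 Expression quantified by Fluidigm qRT-PCR with ACTB, GAPDH and POLR2A normalization, fitted bidirectionally against 0.5% DMSO. Cells: HepaRG, plated 48 h then treated 48 h in serum-free induction medium, top concentration 100 uM with half-log dilutions.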
# [2] = read-out: Cyclin D1 (CCND1), CCND1 (gene 595); test: LTEA_HepaRG_CCND1: Life Technologies and Expression Analysis (LTEA) Assay for Cyclin D1 (CCND1) using HepaRG (AID 2283451);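 for AC50: differentiated human HepaRG liver cells in serum-free induction medium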
# Summary of the method: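 Expression of CCND1 was quantified by qRT-PCR on Fluidigm arrays using ACTB, GAPDH and POLR2A as reference genes. HepaRG cultures, plated 48 h beforehand, were dosed for 48 h at up to 100 uM (half-log, 8 points) in 0.5% DMSO.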
# [3] = read-out: catalase (CAT), CAT (gene 847); test: LTEA_HepaRG_CAT: Life Technologies and Expression Analysis (LTEA) Assay for catalase (CAT) using HepaRG (AID 2283452)
# Summary of the method: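 Expression of CAT was quantified by TaqMan qRT-PCR with ACTB/GAPDH/POLR2A normalization after 48 h chemical exposure of HepaRG. Eight-point half-log series, top 100 uM, in 0.5% DMSO; gain or loss fitted against vehicle.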
# [4] = read-out: flavin-containing dimethylaniline monooxygenases 3 (FMO3), FMO3 (gene 2328); test: LTEA_HepaRG_FMO3: Life Technologies and Expression Analysis (LTEA) Assay for flavin-containing dimethylaniline monooxygenases 3 (FMO3) using HepaRG (AID 2283453);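 for AC50: differentiated human HepaRG liver cells in serum-free induction medium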
# Summary of the method: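 Differentiated HepaRG cells in serum-free induction medium, exposed 48 h in duplicate to 8 half-log concentrations up to 100 uM in 0.5% DMSO. FMO3 mRNA by qRT-PCR, normalized to ACTB, GAPDH, POLR2A; bidirectional fit vs DMSO.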
# [5] = read-out: Cytochrome P450 (CYP1A1), CYP1A1 (gene 1543); test: LTEA_HepaRG_CYP1A1: Life Technologies and Expression Analysis (LTEA) Assay for Cytochrome P450 (CYP1A1) using HepaRG (AID 2283454)
# Summary of the method: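 CYP1A1 transcript levels measured by Fluidigm qRT-PCR against three housekeeping genes, 48 h after chemical dosing of human HepaRG cells (highest concentration 100 uM, half-log steps, 0.5% DMSO vehicle). Gain or loss of signal fitted relative to DMSO.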
# [6] = read-out: CFLAR gene, CFLAR (gene 8837); test: LTEA_HepaRG_CFLAR: Life Technologies and Expression Analysis (LTEA) Assay for CFLAR gene using HepaRG (AID 2283455)
# Summary of the method: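 HepaRG, 48 h exposure, 8-pt conc-response (100 uM top, half-log), 0.5% DMSO vehicle, duplicates. CFLAR expression by qRT-PCR; ACTB/GAPDH/POLR2A normalization; gain or loss fit vs DMSO baseline.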
# [7] = read-out: Forkhead box O1 (FOXO1), FOXO1 (gene 2308); test: LTEA_HepaRG_FOXO1: Life Technologies and Expression Analysis (LTEA) Assay for Forkhead box O1 (FOXO1) using HepaRG (AID 2283456)
# Summary of the method: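 Readout is FOXO1 transcript level by multiplexed qRT-PCR against three housekeeping genes, curve-fitted in both directions relative to 0.5% DMSO vehicle. Human HepaRG cultures received chemicals for 48 h, up to 100 uM in half-log steps.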
# [8] = read-out: ABC Transporter (ABCB1), ABCB1 (gene 5243); test: LTEA_HepaRG_ABCB1: Life Technologies and Expression Analysis (LTEA) Assay for ABC Transporter (ABCB1) using HepaRG (AID 2283460)
# Summary of the method: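 Expression of ABCB1 was quantified by qRT-PCR against three housekeeping genes after human HepaRG cultures received test chemicals for 48 hours. Concentrations spanned eight half-log steps topping at 100 uM in 0.5% DMSO; gain or loss of signal was fitted relative to vehicle.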
# [9] = read-out: growth arrest and DNA damage 45 (GADD45B), GADD45B (gene 4616); test: LTEA_HepaRG_GADD45B: Life Technologies and Expression Analysis (LTEA) Assay for growth arrest and DNA damage 45 (GADD45B) using HepaRG (AID 2283461)
# Summary of the method: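 Transcript level quantified by Fluidigm TaqMan qRT-PCR with three housekeeping genes for normalization, analyzed for up- or down-regulation against 0.5% DMSO. HepaRG cultures dosed 48 h at eight half-log concentrations up to 100 uM, duplicates.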
# [10] = read-out: ABC Transporter (ABCC3), ABCC3 (gene 8714); test: LTEA_HepaRG_ABCC3: Life Technologies and Expression Analysis (LTEA) Assay for ABC Transporter (ABCC3) using HepaRG (AID 2283462)
# Summary of the method: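 Transcript level by TaqMan qRT-PCR, normalised to three housekeeping genes, fitted in both directions relative to vehicle. Chemicals tested in duplicate at eight half-log concentrations up to 100 uM for 48 h on HepaRG cells (0.5% DMSO).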
# [11] = read-out: ABC Transporter (ABCB11), ABCB11 (gene 8647); test: LTEA_HepaRG_ABCB11: Life Technologies and Expression Analysis (LTEA) Assay for ABC Transporter (ABCB11) using HepaRG (AID 2283463)
# Summary of the method: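 ABCB11 transcript levels are read by Fluidigm TaqMan qRT-PCR after 48 h chemical treatment of human HepaRG cells. Concentrations span 100 uM downward in half-log steps with 0.5% DMSO; gain or loss is fitted against DMSO controls.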
# [12] = read-out: ABC Transporter (ABCC2), ABCC2 (gene 1244); test: LTEA_HepaRG_ABCC2: Life Technologies and Expression Analysis (LTEA) Assay for ABC Transporter (ABCC2) using HepaRG (AID 2283464)
# Summary of the method: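 Endpoint is ABCC2 transcript level from qRT-PCR, normalized to three housekeeping genes and fitted bidirectionally relative to DMSO. Human HepaRG cells received test chemical for 48 h at up to 100 uM (8 points, half-log steps, 0.5% DMSO), duplicate wells.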
# [13] = read-out: Broad substrate specificity ATP-binding cassette transporter ABCG2 (Homo sapiens) (UniProt Q9UNQ0); test: LTEA_HepaRG_ABCG2: Life Technologies and Expression Analysis (LTEA) Assay for ABC Transporter (ABCG2) using HepaRG (AID 2283465)
# Summary of the method: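 Read-out is ABCG2 mRNA induction or loss quantified by qRT-PCR after 48 h chemical treatment of human HepaRG cells, normalized to three housekeeping genes. Concentrations reached 100 uM top in half-log steps; fitting was bidirectional against 0.5% DMSO.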
# [14] = read-out: ATP-citrate lyase (ACLY), ACLY (gene 47); test: LTEA_HepaRG_ACLY: Life Technologies and Expression Analysis (LTEA) Assay for ATP-citrate lyase (ACLY) using HepaRG (AID 2283466)
# Summary of the method: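 HepaRG, 48 h exposure, 8-pt half-log dilutions (top 100 uM), 0.5% DMSO. Readout: ACLY mRNA, TaqMan qRT-PCR, housekeeping-normalized (ACTB/GAPDH/POLR2A). Bidirectional curve fit vs DMSO.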
# [15] = read-out: Peroxisomal acyl-coenzyme A oxidase 1 (ACOX1) gene, ACOX1 (gene 51); test: LTEA_HepaRG_ACOX1: Life Technologies and Expression Analysis (LTEA) Assay for Peroxisomal acyl-coenzyme A oxidase 1 (ACOX1) gene using HepaRG (AID 2283467)
# Summary of the method: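 Measured by qRT-PCR against three housekeeping genes: ACOX1 transcript change in human HepaRG cells after 48 h dosing. Concentrations ran up to 100 uM in half-log steps. Curves were fitted bidirectionally relative to 0.5% DMSO.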
# [16] = read-out: Alkaline Phosphatase, Placental (ALPP) gene, ALPP (gene 250); test: LTEA_HepaRG_ALPP: Life Technologies and Expression Analysis (LTEA) Assay for Alkaline Phosphatase, Placental (ALPP) gene using HepaRG (AID 2283468)
# Summary of the method: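 ALPP transcript level, measured by qRT-PCR and normalized to three housekeeping genes (ACTB, GAPDH, POLR2A), after 48 h dosing of differentiated HepaRG in serum-free induction medium. Top concentration 100 uM with half-log dilutions (8 points, 0.5% DMSO, duplicates); bidirectional fitting relative to DMSO.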
# [17] = read-out: Bcl-2 (BAD) gene, BAD (gene 572); test: LTEA_HepaRG_BAD: Life Technologies and Expression Analysis (LTEA) Assay for Bcl-2 (BAD) gene using HepaRG (AID 2283469)
# Summary of the method: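 BAD transcript change, measured by qRT-PCR against three housekeeping genes and fitted in both directions relative to 0.5% DMSO, after 48 h chemical treatment of human HepaRG liver cells at concentrations up to 100 uM.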
# [18] = read-out: growth arrest and DNA damage 45 (GADD45A), GADD45A (gene 1647); test: LTEA_HepaRG_GADD45A: Life Technologies and Expression Analysis (LTEA) Assay for growth arrest and DNA damage 45 (GADD45A) using HepaRG (AID 2283458)
# Summary of the method: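 Differentiated HepaRG cells exposed 48 h in serum-free induction medium to 8 concentrations, top 100 uM in half-log steps, 0.5% DMSO. GADD45A mRNA quantified by qRT-PCR, normalized to ACTB, GAPDH and POLR2A; bidirectional fit versus DMSO.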
# [19] = read-out: Forkhead box O3 (FOXO3), FOXO3 (gene 2309); test: LTEA_HepaRG_FOXO3: Life Technologies and Expression Analysis (LTEA) Assay for Forkhead box O3 (FOXO3) using HepaRG (AID 2283459)
# Summary of the method: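 HepaRG, 48 h post-dose; 8 conc., half-log from 100 uM, 0.5% DMSO, duplicates; serum-free induction medium. Readout: FOXO3 mRNA, TaqMan qRT-PCR, housekeeping-normalized. Bidirectional curve fit vs DMSO baseline.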
# Broad substrate specificity ATP-binding cassette transporter ABCG2 (Homo sapiens), sequence (Q9UNQ0 whole entry, looked up): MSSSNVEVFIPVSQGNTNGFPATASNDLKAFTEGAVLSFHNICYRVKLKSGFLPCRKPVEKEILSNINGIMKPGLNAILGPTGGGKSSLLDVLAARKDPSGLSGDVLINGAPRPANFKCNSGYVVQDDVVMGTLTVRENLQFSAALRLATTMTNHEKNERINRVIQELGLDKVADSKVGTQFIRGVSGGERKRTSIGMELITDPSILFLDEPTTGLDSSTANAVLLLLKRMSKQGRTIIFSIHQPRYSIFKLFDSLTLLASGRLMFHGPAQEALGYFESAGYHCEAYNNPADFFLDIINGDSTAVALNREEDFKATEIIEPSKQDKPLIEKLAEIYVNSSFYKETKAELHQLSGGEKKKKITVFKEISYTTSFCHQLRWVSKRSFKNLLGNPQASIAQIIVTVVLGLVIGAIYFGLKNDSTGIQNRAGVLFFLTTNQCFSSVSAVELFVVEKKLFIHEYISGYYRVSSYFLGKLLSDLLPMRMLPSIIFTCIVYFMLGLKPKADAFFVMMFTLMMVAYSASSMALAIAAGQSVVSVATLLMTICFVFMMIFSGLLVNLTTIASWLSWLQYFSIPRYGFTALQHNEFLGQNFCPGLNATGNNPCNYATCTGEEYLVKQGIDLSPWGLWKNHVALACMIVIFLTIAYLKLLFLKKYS
structure (smiles),measurement,setting,value
CCCCC(C#N)(Cn1cncn1)c1ccc(Cl)cc1 (stereo not drawn),AC50,[1],50 µM (active)
same,outcome,[2],inactive
same,outcome,[3],inactive
same,outcome,[4],inactive
same,AC50,[5],27.1 µM (active)
same,outcome,[6],inactive
same,outcome,[7],inactive
same,AC50,[8],13.1 µM (active)
same,outcome,[9],inactive
same,outcome,[10],inactive
same,AC50,[11],91.7 µM (active)
same,outcome,[12],inactive
same,AC50,[13],4.77 µM (active)
same,AC50,[14],50 µM (active)
same,outcome,[15],inactive
same,outcome,[16],inactive
same,outcome,[17],inactive
Cn1c(-c2ccccc2)cc(-c2ccccc2)[n+]1C,AC50,[2],75.6 µM (active)
same,AC50,[3],21.9 µM (active)
same,AC50,[4],50 µM (active)
same,AC50,[5],75 µM (active)
same,AC50,[6],82.3 µM (active)
same,AC50,[7],77.7 µM (active)
same,outcome,[18],inactive
same,AC50,[10],2.67 µM (active)
same,AC50,[11],24.4 µM (active)
same,AC50,[12],62.6 µM (active)
same,outcome,[13],inactive
same,outcome,[14],inactive
same,AC50,[15],21.2 µM (active)
same,outcome,[17],inactive
CS(=O)(=O)c1ccc(C(=O)C2C(=O)CCCC2=O)c([N+](=O)[O-])c1,outcome,[2],inactive
same,outcome,[3],inactive
same,outcome,[4],inactive
same,AC50,[5],19.1 µM (active)
same,outcome,[6],inactive
same,outcome,[7],inactive
same,outcome,[18],inactive
same,outcome,[8],inactive
same,outcome,[9],inactive
same,outcome,[10],inactive
same,outcome,[11],inactive
same,outcome,[12],inactive
same,outcome,[13],inactive
same,outcome,[14],inactive
same,outcome,[15],inactive
same,outcome,[16],inactive
same,outcome,[17],inactive
CC1(C)C(C=C(Cl)Cl)C1C(=O)OC(C#N)c1cccc(Oc2ccccc2)c1 (stereo not drawn),outcome,[2],inactive
same,outcome,[3],inactive
same,outcome,[4],inactive
same,AC50,[5],28.8 µM (active)
same,outcome,[6],inactive
same,outcome,[7],inactive
same,outcome,[19],inactive
same,AC50,[8],50 µM (active)
same,outcome,[9],inactive
same,outcome,[10],inactive
same,outcome,[11],inactive
same,outcome,[12],inactive
same,AC50,[13],10.8 µM (active)
same,outcome,[14],inactive
same,outcome,[15],inactive
same,outcome,[16],inactive
same,outcome,[17],inactive
CC(C)Oc1cccc(NC(=O)c2ccccc2C(F)(F)F)c1,outcome,[2],inactive
same,outcome,[3],inactive
same,outcome,[4],inactive
same,AC50,[5],81.6 µM (active)
same,outcome,[6],inactive
same,outcome,[7],inactive
same,outcome,[18],inactive
same,AC50,[8],50 µM (active)
same,outcome,[9],inactive
same,outcome,[10],inactive
same,outcome,[11],inactive
same,outcome,[12],inactive
same,outcome,[13],inactive
same,outcome,[14],inactive
same,outcome,[15],inactive
same,outcome,[17],inactive
CS(=O)(=O)c1cc(C(F)(F)F)ccc1C(=O)c1cnoc1C1CC1,outcome,[2],inactive
same,outcome,[3],inactive
same,outcome,[4],inactive
same,AC50,[5],78 µM (active)
same,outcome,[6],inactive
same,outcome,[7],inactive
same,outcome,[19],inactive
same,outcome,[8],inactive
same,outcome,[9],inactive
same,outcome,[10],inactive
same,outcome,[11],inactive
same,outcome,[12],inactive
same,outcome,[13],inactive
same,outcome,[14],inactive
same,outcome,[15],inactive
same,outcome,[17],inactive
COP(=O)(OC)O/C(C)=C/C(=O)N(C)C,outcome,[2],inactive
same,outcome,[3],inactive
same,outcome,[4],inactive
same,outcome,[5],inactive
same,outcome,[6],inactive
same,outcome,[7],inactive
same,outcome,[19],inactive
same,outcome,[8],inactive
same,outcome,[9],inactive
same,outcome,[10],inactive
same,AC50,[11],11 µM (active)
same,outcome,[12],inactive
same,outcome,[13],inactive
same,outcome,[14],inactive
same,outcome,[15],inactive
same,outcome,[17],inactive

# Reference: PubChem BioAssay (EPA / NIEHS)
